Key:
Assay in all cases: DAPPL (digital affinity profiling via proximity ligation, sequencing); 10 mM Tris-HCl pH 7.5, 50 mM NaCl, 1 mM DTT, 4% glycerol, room temperature, 30 min; GST-TFs on glutathione beads, 16-mer random dsDNA library, 0.1% formaldehyde crosslink after washing; high values mean tight binding
Conditions in all cases: protein: recombinant; tags: N-terminal GST; dsDNA, one strand shown
GABPA = molecular target: T1, GABPA (Homo sapiens, UniProt Q06546 1-454)
T1 sequence: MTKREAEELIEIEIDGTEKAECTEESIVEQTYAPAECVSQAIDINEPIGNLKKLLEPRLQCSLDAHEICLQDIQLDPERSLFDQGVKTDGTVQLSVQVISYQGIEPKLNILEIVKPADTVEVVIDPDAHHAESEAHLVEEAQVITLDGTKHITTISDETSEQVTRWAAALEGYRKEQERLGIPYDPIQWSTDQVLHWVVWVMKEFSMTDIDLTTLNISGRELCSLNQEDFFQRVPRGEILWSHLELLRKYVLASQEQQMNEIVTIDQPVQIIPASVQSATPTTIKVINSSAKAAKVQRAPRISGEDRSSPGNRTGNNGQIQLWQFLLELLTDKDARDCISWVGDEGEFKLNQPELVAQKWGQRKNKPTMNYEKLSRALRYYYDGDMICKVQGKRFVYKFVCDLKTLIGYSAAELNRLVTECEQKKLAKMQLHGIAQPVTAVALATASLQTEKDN
Method in brief: (§1)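 A tag-only sample was pooled with DNA-barcoded human transcription factors that had been expressed in yeast as GST fusions and captured on glutathione beads. The pools were incubated for 30 min at room temperature with 200 nmole of a random double-stranded 16-mer DNA library in Tris/NaCl/DTT/glycerol buffer, then washed, crosslinked with 0.1% formaldehyde, proximity-ligated (BsaI/T4 ligase, 1 h, 37 °C), PCR-amplified and sequenced on an Illumina NextSeq500. Binding signal is each hexamer's read frequency for a factor divided by its frequency for the tag-only sample.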

ELF1 = ELF1 (Homo sapiens, UniProt P32519 1-619)
Method in brief: as §1

EHF = molecular target: T2, EHF (Homo sapiens, UniProt Q9NZC4 1-300)
T2 sequence: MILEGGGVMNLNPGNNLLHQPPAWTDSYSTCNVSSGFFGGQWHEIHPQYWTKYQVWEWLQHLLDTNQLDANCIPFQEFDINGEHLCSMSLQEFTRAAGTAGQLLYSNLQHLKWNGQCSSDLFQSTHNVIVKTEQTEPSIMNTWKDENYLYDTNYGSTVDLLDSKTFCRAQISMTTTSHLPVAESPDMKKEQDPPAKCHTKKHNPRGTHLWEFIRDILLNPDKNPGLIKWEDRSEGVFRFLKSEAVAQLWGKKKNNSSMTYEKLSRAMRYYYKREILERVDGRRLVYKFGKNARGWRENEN
Method in brief: as §1

SPIB = SPIB (Homo sapiens, UniProt Q01892 1-262)
Method in brief: as §1

ETV5 = ETV5 (Homo sapiens, UniProt P41161 1-510)
Method in brief: as §1

ELK4 = molecular target: T3, ELK4 (Homo sapiens, UniProt P28324-2 1-405)
T3 sequence: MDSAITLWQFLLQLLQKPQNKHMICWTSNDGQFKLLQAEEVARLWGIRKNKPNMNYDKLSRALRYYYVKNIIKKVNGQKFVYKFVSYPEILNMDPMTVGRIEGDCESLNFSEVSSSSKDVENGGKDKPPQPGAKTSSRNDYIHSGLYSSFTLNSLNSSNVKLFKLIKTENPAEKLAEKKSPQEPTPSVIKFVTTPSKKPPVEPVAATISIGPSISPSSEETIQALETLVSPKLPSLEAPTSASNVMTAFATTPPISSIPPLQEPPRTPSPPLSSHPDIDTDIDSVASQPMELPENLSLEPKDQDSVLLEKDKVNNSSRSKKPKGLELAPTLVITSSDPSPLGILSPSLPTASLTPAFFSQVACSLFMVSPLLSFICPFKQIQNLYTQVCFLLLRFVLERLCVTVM
Method in brief: as §1

ETV1 = ETV1 (Homo sapiens, UniProt P50549 1-477)
Method in brief: as §1

ERF = molecular target: T4, ERF (Homo sapiens, UniProt P50548 1-548)
T4 sequence: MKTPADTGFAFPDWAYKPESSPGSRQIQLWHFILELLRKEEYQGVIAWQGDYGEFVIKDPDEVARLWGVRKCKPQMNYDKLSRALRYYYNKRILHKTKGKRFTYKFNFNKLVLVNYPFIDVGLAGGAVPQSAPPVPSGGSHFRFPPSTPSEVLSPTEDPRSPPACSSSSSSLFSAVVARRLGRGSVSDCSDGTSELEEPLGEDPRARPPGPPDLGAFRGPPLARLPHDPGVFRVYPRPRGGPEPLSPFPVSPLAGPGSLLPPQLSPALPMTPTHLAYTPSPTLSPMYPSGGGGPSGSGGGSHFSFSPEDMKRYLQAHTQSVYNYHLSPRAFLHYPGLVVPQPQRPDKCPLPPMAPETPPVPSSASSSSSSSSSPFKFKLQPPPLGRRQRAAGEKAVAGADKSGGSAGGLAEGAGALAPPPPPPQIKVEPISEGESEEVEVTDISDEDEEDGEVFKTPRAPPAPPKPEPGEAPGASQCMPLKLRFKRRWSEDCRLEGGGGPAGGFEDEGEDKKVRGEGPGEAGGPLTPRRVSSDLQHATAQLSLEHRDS
Method in brief: as §1

ETV3L = molecular target: T5, ETV3L (Homo sapiens, UniProt Q6ZN32 1-361)
T5 sequence: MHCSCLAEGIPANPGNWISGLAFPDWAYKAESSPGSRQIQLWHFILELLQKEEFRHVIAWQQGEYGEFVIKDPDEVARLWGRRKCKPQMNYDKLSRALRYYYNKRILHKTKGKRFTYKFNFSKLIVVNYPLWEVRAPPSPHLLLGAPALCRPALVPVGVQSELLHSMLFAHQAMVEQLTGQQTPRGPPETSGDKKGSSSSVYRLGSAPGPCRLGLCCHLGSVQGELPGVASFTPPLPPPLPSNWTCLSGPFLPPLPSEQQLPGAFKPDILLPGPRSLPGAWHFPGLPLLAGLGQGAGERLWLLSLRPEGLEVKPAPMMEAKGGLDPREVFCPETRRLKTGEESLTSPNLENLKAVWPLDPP
Method in brief: as §1

SPDEF = molecular target: T6, SPDEF (Homo sapiens, UniProt O95238 1-335)
T6 sequence: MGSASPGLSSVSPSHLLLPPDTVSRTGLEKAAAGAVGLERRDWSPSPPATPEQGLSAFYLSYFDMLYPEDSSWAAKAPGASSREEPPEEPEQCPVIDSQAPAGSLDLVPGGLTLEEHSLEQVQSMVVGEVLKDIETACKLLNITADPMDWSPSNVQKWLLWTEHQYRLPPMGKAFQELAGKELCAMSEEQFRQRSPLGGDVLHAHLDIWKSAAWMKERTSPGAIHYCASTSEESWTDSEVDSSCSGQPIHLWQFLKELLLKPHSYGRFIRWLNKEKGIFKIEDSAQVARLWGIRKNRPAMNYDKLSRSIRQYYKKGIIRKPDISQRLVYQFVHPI
Method in brief: as §1

ETV3 = molecular target: T7, ETV3 (Homo sapiens, UniProt P41162-2 1-143)
T7 sequence: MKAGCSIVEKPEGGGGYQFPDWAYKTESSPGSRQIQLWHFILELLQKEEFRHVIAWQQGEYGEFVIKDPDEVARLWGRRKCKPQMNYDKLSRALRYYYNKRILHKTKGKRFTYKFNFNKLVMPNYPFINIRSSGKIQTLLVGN
Method in brief: as §1

ETV6 = ETV6 (Homo sapiens, UniProt P41212 1-452)
Method in brief: as §1

FEV = molecular target: T8, FEV (Homo sapiens, UniProt Q99581 1-238)
T8 sequence: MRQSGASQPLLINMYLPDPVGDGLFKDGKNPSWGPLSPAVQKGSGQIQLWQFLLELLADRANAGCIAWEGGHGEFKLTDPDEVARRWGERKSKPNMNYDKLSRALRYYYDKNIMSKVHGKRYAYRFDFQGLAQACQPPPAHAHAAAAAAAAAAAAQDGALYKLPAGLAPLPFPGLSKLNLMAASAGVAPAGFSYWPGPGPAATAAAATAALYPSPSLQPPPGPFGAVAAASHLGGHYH
Method in brief: as §1

ELF4 = ELF4 (Homo sapiens, UniProt Q99607 1-663)
Method in brief: as §1

ETV2 = molecular target: T9, ETV2 (Homo sapiens, UniProt O00321 1-342)
T9 sequence: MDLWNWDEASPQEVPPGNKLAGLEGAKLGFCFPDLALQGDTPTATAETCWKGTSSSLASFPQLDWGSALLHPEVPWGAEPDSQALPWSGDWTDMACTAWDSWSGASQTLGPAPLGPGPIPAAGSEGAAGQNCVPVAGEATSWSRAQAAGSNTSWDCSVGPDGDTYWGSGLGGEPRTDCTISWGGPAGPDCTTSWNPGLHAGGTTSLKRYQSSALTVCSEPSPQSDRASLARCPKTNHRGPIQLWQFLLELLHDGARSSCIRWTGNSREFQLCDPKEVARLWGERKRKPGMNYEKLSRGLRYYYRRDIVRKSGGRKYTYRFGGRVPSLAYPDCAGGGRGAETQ
Method in brief: as §1

ELF3 = molecular target: T10, ELF3 (Homo sapiens, UniProt P78545 1-371)
T10 sequence: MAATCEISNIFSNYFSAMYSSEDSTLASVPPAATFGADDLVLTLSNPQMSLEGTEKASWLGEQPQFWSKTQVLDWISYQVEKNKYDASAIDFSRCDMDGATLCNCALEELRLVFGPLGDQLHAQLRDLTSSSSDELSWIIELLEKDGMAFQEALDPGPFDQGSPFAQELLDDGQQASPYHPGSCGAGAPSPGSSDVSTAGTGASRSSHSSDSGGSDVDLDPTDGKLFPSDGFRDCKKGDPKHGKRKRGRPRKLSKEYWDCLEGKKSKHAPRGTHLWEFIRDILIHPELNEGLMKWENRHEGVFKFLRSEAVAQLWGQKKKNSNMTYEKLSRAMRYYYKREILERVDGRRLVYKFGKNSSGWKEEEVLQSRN
Method in brief: as §1

ETS2 = molecular target: T11, ETS2 (Homo sapiens, UniProt P15036 1-469)
T11 sequence: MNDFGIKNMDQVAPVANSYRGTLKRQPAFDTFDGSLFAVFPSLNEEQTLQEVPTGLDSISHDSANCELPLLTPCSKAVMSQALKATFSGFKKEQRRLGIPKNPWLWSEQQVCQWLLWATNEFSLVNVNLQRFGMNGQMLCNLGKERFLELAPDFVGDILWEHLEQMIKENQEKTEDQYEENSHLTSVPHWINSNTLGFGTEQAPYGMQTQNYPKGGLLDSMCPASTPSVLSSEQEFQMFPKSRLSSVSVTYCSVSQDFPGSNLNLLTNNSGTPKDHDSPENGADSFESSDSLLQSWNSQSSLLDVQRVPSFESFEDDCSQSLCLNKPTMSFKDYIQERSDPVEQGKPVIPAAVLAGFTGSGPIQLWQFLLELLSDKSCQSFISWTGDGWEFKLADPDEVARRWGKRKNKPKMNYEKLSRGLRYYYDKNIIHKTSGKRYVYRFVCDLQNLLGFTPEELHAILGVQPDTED
Method in brief: as §1

ETV7 = molecular target: T12, ETV7 (Homo sapiens, UniProt Q9Y603 1-341)
T12 sequence: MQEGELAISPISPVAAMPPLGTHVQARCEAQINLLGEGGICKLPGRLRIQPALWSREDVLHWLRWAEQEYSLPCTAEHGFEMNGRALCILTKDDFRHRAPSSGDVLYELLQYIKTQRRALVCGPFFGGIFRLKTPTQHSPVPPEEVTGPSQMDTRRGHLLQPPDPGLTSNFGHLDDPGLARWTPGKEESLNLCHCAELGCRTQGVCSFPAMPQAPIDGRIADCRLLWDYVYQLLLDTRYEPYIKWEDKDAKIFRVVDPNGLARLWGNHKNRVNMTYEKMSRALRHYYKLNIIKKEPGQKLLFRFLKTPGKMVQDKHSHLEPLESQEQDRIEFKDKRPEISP
Method in brief: as §1

ETV6, sequence (P41212 whole entry): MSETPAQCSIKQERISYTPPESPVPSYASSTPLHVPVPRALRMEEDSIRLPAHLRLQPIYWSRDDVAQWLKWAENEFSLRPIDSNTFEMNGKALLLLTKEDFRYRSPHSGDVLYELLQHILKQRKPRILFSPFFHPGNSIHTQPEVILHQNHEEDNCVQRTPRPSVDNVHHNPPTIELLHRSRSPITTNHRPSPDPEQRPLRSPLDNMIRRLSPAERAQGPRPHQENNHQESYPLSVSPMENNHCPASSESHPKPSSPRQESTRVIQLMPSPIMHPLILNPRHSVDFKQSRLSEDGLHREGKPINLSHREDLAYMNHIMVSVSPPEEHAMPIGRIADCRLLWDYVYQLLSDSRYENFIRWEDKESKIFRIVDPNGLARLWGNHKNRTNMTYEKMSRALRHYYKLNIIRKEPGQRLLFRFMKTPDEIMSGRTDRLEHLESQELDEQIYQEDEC
ELF1, sequence (P32519 whole entry): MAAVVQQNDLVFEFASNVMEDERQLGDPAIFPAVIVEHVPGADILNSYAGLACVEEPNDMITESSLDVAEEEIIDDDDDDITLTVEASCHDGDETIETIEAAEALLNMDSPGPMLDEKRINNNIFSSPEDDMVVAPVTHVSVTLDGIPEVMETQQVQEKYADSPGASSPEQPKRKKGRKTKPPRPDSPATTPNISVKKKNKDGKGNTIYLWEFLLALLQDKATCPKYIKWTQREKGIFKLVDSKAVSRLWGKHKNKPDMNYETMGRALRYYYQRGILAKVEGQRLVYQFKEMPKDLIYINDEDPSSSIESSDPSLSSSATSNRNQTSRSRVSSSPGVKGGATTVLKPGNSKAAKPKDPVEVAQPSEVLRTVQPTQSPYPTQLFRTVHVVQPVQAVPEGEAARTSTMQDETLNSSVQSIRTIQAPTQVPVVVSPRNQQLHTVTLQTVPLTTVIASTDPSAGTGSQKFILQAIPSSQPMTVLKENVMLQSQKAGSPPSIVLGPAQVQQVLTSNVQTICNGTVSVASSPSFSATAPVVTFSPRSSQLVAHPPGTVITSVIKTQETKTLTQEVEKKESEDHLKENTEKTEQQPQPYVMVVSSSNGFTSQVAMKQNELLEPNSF
ETV1, sequence (P50549 whole entry): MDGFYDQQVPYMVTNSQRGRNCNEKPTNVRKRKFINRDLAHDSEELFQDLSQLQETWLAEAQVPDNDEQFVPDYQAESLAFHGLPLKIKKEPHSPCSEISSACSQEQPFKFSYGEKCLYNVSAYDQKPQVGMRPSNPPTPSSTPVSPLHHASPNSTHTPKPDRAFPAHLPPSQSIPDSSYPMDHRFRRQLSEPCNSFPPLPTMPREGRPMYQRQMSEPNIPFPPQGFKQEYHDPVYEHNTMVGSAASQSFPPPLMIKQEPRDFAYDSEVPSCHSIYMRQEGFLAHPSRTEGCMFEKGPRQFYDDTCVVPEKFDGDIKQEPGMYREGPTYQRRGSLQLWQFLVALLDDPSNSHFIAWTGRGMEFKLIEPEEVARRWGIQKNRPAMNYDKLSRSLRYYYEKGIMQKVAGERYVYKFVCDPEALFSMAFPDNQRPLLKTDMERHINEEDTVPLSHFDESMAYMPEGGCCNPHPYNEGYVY
ETV5, sequence (P41161 whole entry): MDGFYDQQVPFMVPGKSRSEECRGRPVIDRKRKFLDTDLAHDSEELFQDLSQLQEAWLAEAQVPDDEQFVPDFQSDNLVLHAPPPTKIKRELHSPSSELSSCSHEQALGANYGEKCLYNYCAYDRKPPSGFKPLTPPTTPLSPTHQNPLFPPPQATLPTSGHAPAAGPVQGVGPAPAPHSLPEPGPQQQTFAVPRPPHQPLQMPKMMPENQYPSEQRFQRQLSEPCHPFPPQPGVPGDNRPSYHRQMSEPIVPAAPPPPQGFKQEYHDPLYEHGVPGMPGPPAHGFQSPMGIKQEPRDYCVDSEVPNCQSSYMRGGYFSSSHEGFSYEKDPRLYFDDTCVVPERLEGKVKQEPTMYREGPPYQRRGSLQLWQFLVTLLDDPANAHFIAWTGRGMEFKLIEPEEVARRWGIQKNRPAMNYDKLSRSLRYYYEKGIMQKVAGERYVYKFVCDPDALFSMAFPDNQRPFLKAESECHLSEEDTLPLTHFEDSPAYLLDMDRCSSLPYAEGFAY
SPIB, sequence (Q01892 whole entry): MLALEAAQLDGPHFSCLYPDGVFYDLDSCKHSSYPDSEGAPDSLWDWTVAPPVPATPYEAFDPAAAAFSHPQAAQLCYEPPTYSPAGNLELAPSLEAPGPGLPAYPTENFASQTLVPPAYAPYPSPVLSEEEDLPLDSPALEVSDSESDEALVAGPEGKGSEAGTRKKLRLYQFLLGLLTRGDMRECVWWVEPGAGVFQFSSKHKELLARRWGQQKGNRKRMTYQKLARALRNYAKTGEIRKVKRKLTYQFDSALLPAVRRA
ELF4, sequence (Q99607 whole entry): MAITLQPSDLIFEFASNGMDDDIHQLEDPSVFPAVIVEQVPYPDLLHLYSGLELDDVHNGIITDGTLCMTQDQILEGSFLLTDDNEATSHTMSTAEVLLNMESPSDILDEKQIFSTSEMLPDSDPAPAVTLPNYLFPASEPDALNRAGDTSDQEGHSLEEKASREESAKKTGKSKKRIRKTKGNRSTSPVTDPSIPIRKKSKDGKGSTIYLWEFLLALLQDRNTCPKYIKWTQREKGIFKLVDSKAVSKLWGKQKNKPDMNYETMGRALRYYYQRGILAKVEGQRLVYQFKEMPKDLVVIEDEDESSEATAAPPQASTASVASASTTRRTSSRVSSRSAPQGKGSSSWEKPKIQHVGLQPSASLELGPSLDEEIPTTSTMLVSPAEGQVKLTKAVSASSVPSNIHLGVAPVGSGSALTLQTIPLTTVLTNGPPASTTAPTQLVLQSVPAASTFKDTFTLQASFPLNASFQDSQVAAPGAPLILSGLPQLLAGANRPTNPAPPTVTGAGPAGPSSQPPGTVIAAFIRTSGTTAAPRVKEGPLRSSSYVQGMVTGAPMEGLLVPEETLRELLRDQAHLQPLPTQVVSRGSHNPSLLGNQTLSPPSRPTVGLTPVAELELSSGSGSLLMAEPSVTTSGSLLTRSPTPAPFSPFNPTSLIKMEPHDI

| Sequence | binding signal (GABPA) | binding signal (ELF1) | binding signal (EHF) | binding signal (SPIB) | binding signal (ETV5) | binding signal (ELK4) | binding signal (ETV1) | binding signal (ERF) | binding signal (ETV3L) | binding signal (SPDEF) | binding signal (ETV3) | binding signal (ETV6) | binding signal (FEV) | binding signal (ELF4) | binding signal (ETV2) | binding signal (ELF3) | binding signal (ETS2) | binding signal (ETV7) |
| --- | --- | --- | --- | --- | --- | --- | --- | --- | --- | --- | --- | --- | --- | --- | --- | --- | --- | --- |
| CGTCCA | 1.04 fold enrichment (6-mer frequency, TF over GST control) | 1.05 fold enrichment (6-mer frequency, TF over GST control) | 1.02 fold enrichment (6-mer frequency, TF over GST control) | 1 fold enrichment (6-mer frequency, TF over GST control) | 1.02 fold enrichment (6-mer frequency, TF over GST control) | 1 fold enrichment (6-mer frequency, TF over GST control) | 1.08 fold enrichment (6-mer frequency, TF over GST control) | 1.02 fold enrichment (6-mer frequency, TF over GST control) | 1.13 fold enrichment (6-mer frequency, TF over GST control) | 1.07 fold enrichment (6-mer frequency, TF over GST control) | 1.03 fold enrichment (6-mer frequency, TF over GST control) | 1.04 fold enrichment (6-mer frequency, TF over GST control) | – | – | – | – | – | – |
| CGCGTT | 1.01 fold enrichment (6-mer frequency, TF over GST control) | 1.12 fold enrichment (6-mer frequency, TF over GST control) | – | 1.05 fold enrichment (6-mer frequency, TF over GST control) | 1.02 fold enrichment (6-mer frequency, TF over GST control) | 1.09 fold enrichment (6-mer frequency, TF over GST control) | 1.06 fold enrichment (6-mer frequency, TF over GST control) | – | 1.15 fold enrichment (6-mer frequency, TF over GST control) | – | 1.03 fold enrichment (6-mer frequency, TF over GST control) | 1.06 fold enrichment (6-mer frequency, TF over GST control) | 1.09 fold enrichment (6-mer frequency, TF over GST control) | 1.1 fold enrichment (6-mer frequency, TF over GST control) | 1.16 fold enrichment (6-mer frequency, TF over GST control) | 1.05 fold enrichment (6-mer frequency, TF over GST control) | 1.13 fold enrichment (6-mer frequency, TF over GST control) | 1.02 fold enrichment (6-mer frequency, TF over GST control) |
